The whole screen tested about 360,000 compounds, of which about 11,000 (3.1%) were called active. The full list was thinned out, with actives kept by preference. Unmarked numbers belong to inactive results. Cut-off read from the data, not from the text of the source: active = activity change below about -30%; inactive = the rest.
Each compound was assayed against D(1A) dopamine receptor (Homo sapiens) (UniProt P21728) (assay: Antagonist of Human D 1 Dopamine Receptor: qHTS). Conditions: HEK293 TREx D1 cells, calcium flux, dopamine EC80; at 10 µM; stronger effect = lower value.
Sequence of D(1A) dopamine receptor (Homo sapiens) (P21728 whole entry, looked up): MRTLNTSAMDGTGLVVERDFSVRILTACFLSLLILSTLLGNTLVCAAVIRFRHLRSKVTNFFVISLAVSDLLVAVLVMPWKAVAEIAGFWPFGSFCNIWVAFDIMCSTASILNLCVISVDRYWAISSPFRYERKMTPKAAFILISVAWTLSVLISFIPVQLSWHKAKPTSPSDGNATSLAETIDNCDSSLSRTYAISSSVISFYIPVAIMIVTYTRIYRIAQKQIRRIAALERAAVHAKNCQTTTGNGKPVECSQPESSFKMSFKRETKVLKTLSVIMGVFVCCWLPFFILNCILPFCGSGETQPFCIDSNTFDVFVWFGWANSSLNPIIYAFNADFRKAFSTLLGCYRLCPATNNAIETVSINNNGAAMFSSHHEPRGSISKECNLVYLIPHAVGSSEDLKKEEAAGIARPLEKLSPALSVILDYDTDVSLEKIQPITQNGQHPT
Text: Dopamine receptors (DARs) are involved in the etiology and/or therapy of a number of neuropsychiatric and endocrine disorders. For instance, all receptor-based antiparkinsonian drugs work via stimulating the […] DAR subtype whereas all FDA-approved antipsychotic agents are antagonists of this receptor. […] There are three different types of allosteric modulators that we are seeking, two of which will stimulate or augment receptor signaling, allosteric agonists and potentiators, while the third, allosteric antagonists, will attenuate receptor signaling. The present primary screening assay measures compound antagonism after an EC80 addition of dopamine by tracking calcium flux in a […], inducible Hek293 Trex D1 cell line. NIH Chemical Genomics Center [NCGC] NIH Molecular Libraries Probe Centers Network [MLPCN] MLPCN Grant: NS064831-01 Assay Submitter (PI): David Sibley
Freshly passaged cells are plated in 1536 well black, clear bottom plates at a density of 4000 cells/well in 3 ul of complete media containing 1x tetracycline inducer. After an overnight incubation at 30 C in 5% CO2, cells are loaded with 2 ul of the no wash Calcium Assay Kit (ABD Bioquest) and incubated at room temperature for 30 to 90 minutes. Agonist read: A 10 cycle (1 second/cycle) baseline measurement is taken and then the FDSS online 1536 pintool delivers 23 nl of compound library (as well as dopamine controls) to the plate. The plate is measured for kinetically at 1 cycle/sec for 180 seconds. Following the 180 second read, 1 ul of an EC80 (negative modulation assay) is delivered by an onboard pipette head. Measurements are taken kinetically for an additional 180 seconds.
% is set by controls: 0 for no effect and ±100 for the full control effect.

Row | Structure (SMILES) | activity change, negative = inhibition
1 | CCn1ccnc1CN(C)C(=O)c1cc(COc2ccc(Cl)cc2OC)on1 | -3.88%
2 | COc1ccc(NC(=O)c2c(C)oc3c2CCCC3)cc1 | -45.1% (active)
3 | CC(C)c1ccc(Cn2c(COc3ccccc3)nc3ccccc32)cc1 | 0.116%
4 | COc1ccc(-n2c(=O)c3c(c4cc(OC)ccc4n3C)n(Cc3cccc(C)c3)c2=O)cc1 | 4.47%
5 | O=C(Nc1ccccc1)C1CCN(C(=O)c2ccc(Br)cc2)CC1 | -21.4%
6 | O=C(Nc1ccc([N+](=O)[O-])cc1)C1CC12CCC2 (configuration not stated) | -56.8% (active)
7 | O=C(NC1CCCCC1)c1ccc(Cn2c(SCc3ccccc3)nc3cccnc32)cc1 | -1.21%
8 | COc1cccc(CNC(=O)Cc2csc3nc(-c4ccccc4)cn23)c1 | 8.74%
9 | Cc1ccc(Nc2nnc(-c3ccc(C)c(S(=O)(=O)N4CCCCC4)c3)c3ccccc23)cc1 | -4.3%
10 | CCCOc1ccc(/C(O)=C2/C(=O)C(=O)N(CCN(C)C)C2c2ccc(OC)c(OC)c2)cc1 (configuration not stated) | -33.3% (active)
11 | CN1CCOc2cc(S(=O)(=O)N3CCN(S(=O)(=O)c4c(F)cccc4F)CC3)cnc21 | 1.83%
12 | CCOC(=O)c1[nH]c(C)c(CCC(=O)NCc2ccccc2C)c1C | -16.9%
13 | Cc1ccc(NC(=O)N2CCC(c3nc4c(nnn4Cc4c(F)cccc4Cl)c(=O)[nH]3)CC2)cc1 | -40.8% (active)
14 | CCOC(=O)c1cc2c(=O)n3ccccc3nc2n(CCCOC)c1=NC(=O)C(C)Oc1ccccc1 (configuration not stated) | -0.513%
15 | Cn1nc(-c2ccccc2)c(CSc2cccc(Cl)c2)c1Cl | 2.15%
16 | CCn1cc(C(=O)NCCO)c(=O)c2cc(F)c(N3CCN(C)CC3)cc21 | -5.03%
17 | COc1ccc(CNC(=O)c2ccc3c(O)c(S(=O)(=O)c4ccccc4)c(=O)[nH]c3c2)cc1 | 5.97%
18 | CC(C)c1ccc(NC(=O)c2ccc3c(O)c(S(=O)(=O)c4ccccc4)c(=O)[nH]c3c2)cc1 | -2.13%
19 | COc1ccc(NC(=O)CCN2CCCC2)c(OC)c1 | 0.848%
20 | Cc1ccc2oc3c(c(=O)c2c1)C(c1ccc(O)cc1)N(Cc1ccc2c(c1)OCO2)C3=O (configuration not stated) | 0.447%
21 | CC(Sc1nnc(-c2cccs2)n1C1CC1)C(=O)NCC1CCCO1 (configuration not stated) | -30.6% (active)
22 | CN1CN(C)c2ccc([N+](=O)[O-])c3cccc1c23 | 1.14%
23 | CC(=O)Oc1ccccc1C(=O)Nc1ncc([N+](=O)[O-])s1 | -33.9% (active)

Row | Structure (SMILES) | activity change, negative = inhibition
24 | Cc1ccc(NC(=O)c2ccc3[nH]c(C)cc(=O)c3c2)c(C)c1 | -2.41%
25 | CC(C)(C)c1ccc(C(=O)NCC(c2ccc(Cl)cc2)N2CCOCC2)cc1 (configuration not stated) | -13.3%
26 | Cc1ccc2oc(=O)c3cnn(CC(=O)N4CCN(c5cccc(Cl)c5)CC4)c3c2c1 | 4.75%
27 | CCOC(=O)Cc1ccc(NC(=O)Nc2c[nH]c(=O)[nH]c2=O)cc1 | 0.423%
28 | COc1ccc(NS(=O)(=O)c2ccc(NC(=O)c3ccc(N(C)S(C)(=O)=O)cc3)cc2)cc1 | 3.18%
29 | CC1CC1C(=O)OCC(=O)c1c(N)n(C)c(=O)n(C)c1=O (configuration not stated) | 5.53%
30 | COC(=O)CC1=NN(c2nc(C)cc(C)n2)C(=O)C1 | 3.03%
31 | CCOc1ccc(NC(=O)CCc2c(C)nn(-c3ccc(N4CCCC4)nn3)c2C)cc1 | 4.71%
32 | Cc1ccc(N2CC(C(=O)Nc3ccc(N(C)C)cc3)CC2=O)cc1Cl (configuration not stated) | 2.7%
33 | COc1ccccc1CN(C)C(=O)C1(c2ccc(Cl)cc2)CC1 | -0.3%
34 | Cc1cc(F)ccc1NS(=O)(=O)c1ccc(-n2cccn2)cc1 | -14%
35 | CCc1nnc(SCc2nc(-c3cccc(C)c3)oc2C)c2cc3sc(C)cc3n12 | 8.82%
36 | Cc1ccccc1-c1nc(SCC(=O)N(C)c2ccccc2)c2c(=O)n(C)c(=O)n(C)c2n1 | 8.47%
37 | Cc1ccc(C(=O)Nc2sc(Cc3ccc4c(c3)OCO4)c(C)c2C(N)=O)cc1 | 17.9%
38 | CCOCC(=O)NCc1ccc2c(c1)cc(C)n2C | -38.5% (active)
39 | Cc1cccc(C2c3[nH]c4ccccc4c3CCN2C(=O)c2cc(-c3cccn3C)n[nH]2)n1 (configuration not stated) | 8.11%
40 | Cc1ccc(-c2nc(SCc3ccc(Br)cc3)n3[nH]c(=O)cc3n2)cc1 | -5.43%
41 | Cc1cc(Cl)ccc1OCCCC(=O)NCc1ccncc1 | -15.1%
42 | Cc1cc(F)ccc1NC(=S)NCCc1ccccc1 | -15.6%
43 | COc1ccc(CCNC(=O)c2ccc(CSCc3ccc(C)cc3)o2)cc1OC | -24.7%
44 | C[C@@H](NC(=O)OC(C)(C)C)c1nnc(S(=O)(=O)Cc2ccccc2)o1 | -33% (active)
45 | CN(C)CCCn1c(-c2ccc(Cl)cc2)csc1=Nc1ccccc1 | -34.7% (active)
46 | COc1cccc(CNS(=O)(=O)c2ccc3c(c2)CC(C)N3C(C)=O)c1 (configuration not stated) | -35% (active)

Row | Structure (SMILES) | activity change, negative = inhibition
47 | Cc1ccc(CNS(=O)(=O)c2ccc(C(=O)N(C)C)s2)cc1 | 5.34%
48 | O=C(CCc1nc(CN2CCN(S(=O)(=O)c3ccc(Cl)cc3)CC2)no1)N1CCCCC1 | -4.7%
49 | COc1ccc(C2C(=O)N(C3CCCCCC3)CC(=O)N2CCc2ccc(Cl)cc2)cc1OC (configuration not stated) | 6.57%
50 | COc1ccc(Br)cc1C1CC(=O)Nc2c1c(C)nn2-c1nc(C)cc(C)n1 (configuration not stated) | 5.29%
51 | CCCN1CCc2nc(N3CCN(C)CC3)ncc2C1 | -15.6%
52 | [O-][n+]1c2c(nn1-c1ccc(Cl)c(Cl)c1)-c1nonc1CC2 | -35.4% (active)
53 | Cc1nn(Cc2ccccc2)c(C)c1CNC(=O)c1ccc(F)c(S(=O)(=O)N2CCOCC2)c1 | -20.4%
54 | O=C(NCc1ccco1)c1cccn2c(=O)c3c4c(sc3nc12)CCCC4 | -112% (active)
55 | O=[N+]([O-])c1ccc(N2CCN(c3ccc(O)cc3)CC2)c(Cl)c1 | -19%
56 | CC(=O)c1sc(N2C(=O)c3oc4ccccc4c(=O)c3C2c2ccc(C)cc2)nc1C (configuration not stated) | 1.92%
57 | Cc1cccc(C)c1NC(=O)c1ccc(CN2CCc3ccccc3C2)cc1 | -14.8%
58 | O=C(c1ccc(C(F)(F)F)cc1)N1CCC(c2nc(-c3ccc(S(=O)(=O)N4CCCC4)cc3)no2)CC1 | -0.206%
59 | Cc1ccccc1OCC(=O)NNC(=O)c1ccc(-n2cncn2)c([N+](=O)[O-])c1 | -67.1% (active)
60 | Cc1cc2nc(-c3ccc(NC(=O)c4cc5ccccc5o4)cc3)oc2cc1C | -20.5%
61 | COc1cc(OC)c(N2CC(C(=O)Nc3cc(Cl)ccc3N3CCOCC3)CC2=O)cc1Cl (configuration not stated) | -18.4%
62 | CCc1ccccc1NC(=O)N1CCC2(CC1)Oc1ccccc1C(=O)N2Cc1ccccc1F | -12.2%
63 | O=c1oc(-c2ccco2)nc2sc3c(c12)CCCCC3 | -12.2%
64 | Cn1c(C(=O)N2CCC(C(=O)N3CCN(c4ccccc4)CC3)CC2)cc2sccc21 | -14.6%
65 | Cc1c(CN2CC[C@@H](N3CCN(c4ccccn4)CC3)[C@H](O)C2)[nH]c2ccc(F)cc12 | -30.2% (active)
66 | Cc1ccc(S(=O)(=O)Nc2ccc3ncccc3c2)cc1 | -37.6% (active)
67 | Cc1ccc(-c2noc(CSc3nnc(-c4ccc(Cl)cc4)n3C)n2)cc1 | 0.344%
68 | O=C(Nc1c2c(nn1-c1cccc(Cl)c1)CS(=O)(=O)C2)c1cccs1 | -16.2%
69 | CCc1ccc(C2C(C(=O)Nc3ccccc3)=C(C)Nc3c(C(=O)Nc4ccc(C)cc4)cnn32)cc1 (configuration not stated) | -24.1%

Row | Structure (SMILES) | activity change, negative = inhibition
70 | Cc1csc2nc(COC(=O)c3ccc(NC(=O)COc4ccccc4F)cc3)cc(=O)n12 | -26.3%
71 | Cc1ccc(S(=O)(=O)N2CCN(C)CC2)cc1 | 0.986%
72 | COc1ccc(CNC(=O)c2ccc(NC(=O)N3CC4CCCN4c4ccccc43)cc2)cc1 (configuration not stated) | 40.5%
73 | CCc1ccc2ncc3c(-c4ccc(C)cc4)nn(CC(=O)NCc4ccccc4)c3c2c1 | -13.5%
74 | COc1ccc(S(=O)(=O)NCC(c2ccc(N(C)C)cc2)N2CCCC2)cc1 (configuration not stated) | -3.85%
75 | COc1ccccc1CN1CCC(CNC(=O)c2cnn(-c3ccccc3Cl)c2C2CCN(C(=O)OC(C)(C)C)CC2)CC1 | -9.9%
76 | CCCOc1ccc(C2c3c(-c4ccccc4O)n[nH]c3C(=O)N2Cc2cccnc2)cc1 (configuration not stated) | 27.7%
77 | Cc1ccc(-n2c3nc(=O)[nH]c(=O)c-3cc3c(Cl)cccc32)cc1 | 7.04%
78 | O=C(CSc1nnc(Nc2ccccc2)s1)Nc1cccnc1Cl | -65.7% (active)
79 | Cc1ccc(O)c(NC(=S)NC(=O)COc2ccc(Br)cc2)c1 | -46.3% (active)
80 | CC(=O)Nc1ccc(NS(=O)(=O)c2cc(C)sc2C)cc1 | -48.1% (active)
81 | Cc1ccc(-c2onc(C)c2C)cc1S(=O)(=O)Nc1ccccn1 | -4.41%
82 | CCCCC(CC)CNC(=O)C1CCN(S(=O)(=O)c2cccc3nsnc23)CC1 (configuration not stated) | 5.74%
83 | Brc1ccc(-c2csc(N/N=C/c3cccnc3)n2)cc1 | -16.3%
84 | CN1CCN(S(=O)(=O)c2ccc(N3CCN(c4ccccc4O)CC3)c([N+](=O)[O-])c2)CC1 | 7.38%
85 | O=S(=O)(Nc1ccc2nc(-c3cccc(Cl)c3)oc2c1)c1ccccc1 | 2.59%
86 | CC1=C(C(=O)OCc2ccc(C)cc2)C(c2ccccc2Cl)CC(=O)N1 (configuration not stated) | -1.32%
87 | CN(C)c1ccc(NC(=O)CSc2nc(-c3ccco3)cc(C(F)(F)F)n2)cc1 | -4.62%
88 | CN(C(=O)c1ccc2c(c1)N(Cc1cccc(Cl)c1)C(=O)c1ccccc1S2=O)C1CCCCC1 (configuration not stated) | 2.7%
89 | COC(=O)[C@H](Cc1ccccc1)NC(=O)Nc1ccc(S(N)(=O)=O)cc1 | -6.59%
90 | Cc1ccc(CNC(=O)c2c(O)nc3c(C)cccn3c2=O)cc1 | 16.2%
91 | CCOC(=O)c1c(C)[nH]c(C)c1S(=O)(=O)NCC(=O)NCc1cccc(C)c1 | 13.9%
92 | CCOC(=O)CSC1=Nc2ccccc2C2=NC(CCC(=O)NCc3ccc(F)cc3)C(=O)N12 (configuration not stated) | 7.77%

Reference: PubChem BioAssay AID504652 (National Center for Advancing Translational Sciences (NCATS), 2011)
